# Source: PubChem BioAssay (NCATS)
# Inconclusive results are not listed. A call without a number means that no potency is given here. Values without a mark were called inactive. The source made the active and inactive calls. Unless noted, the call rests on the fitted dose curve.
# Experiments:
# [1] = qHTS assay for small molecule agonists of the antioxidant response element (ARE) signaling pathway (AID 651741; active means well fitted activation curve with a large enough effect in the signal ratio; the % refers to the signal ratio)
# How it was run: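 Stably integrated ARE-beta-lactamase reporter HepG2 cells; 16 h compound incubation, 37 C; LiveBLAzer FRET substrate 2 h at room temperature; fluorescence intensity.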
# [2] = qHTS assay for small molecule activators of the p53 signaling pathway (AID 651743; active means well fitted activation curve with a large enough effect in the signal ratio, not every such curve was filed as active; the % refers to the signal ratio; further: series mostly up to about 92 µM); conditions: HCT-116 p53RE-bla, beta-lactamase FRET ratio, 16 h; active compounds read high
# How it was run: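 Following 16 hours of compound exposure at 37 C, HCT-116 cells bearing the p53RE-bla reporter were loaded with LiveBLAzer B/G FRET substrate for 2 hours at room temperature and fluorescence intensity was recorded.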
# [3] = qHTS assay for small molecule activators of the nuclear factor-kappa B (NF-kB) signaling pathway (AID 651749; active means well fitted activation curve with a large enough effect in the signal ratio; the % refers to the signal ratio; further: series mostly up to about 77 µM); conditions: NF-kB-bla ME-180 cells, beta-lactamase FRET ratio, 16 h; active compounds read high
# How it was run: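 In this qHTS format, compounds acting as activators increase NF-kB-driven beta-lactamase in ME-180 cells, measured as disrupted FRET after 16 hr exposure at 37C and 5% CO2.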
# [4] = qHTS assay for small molecule disruptors of the mitochondrial membrane potential - 1 hr assay (AID 651754); further: nearly all actives have a fitted effect of over 35% in size
# How it was run: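 Mitochondrial potential in living HepG2 cells after 1 hr compound treatment at 37C was read with Mito-MPS dye added for a further 30 min. Red aggregate and green monomer fluorescence were measured; loss of potential leaves dye as cytoplasmic monomers.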
# [5] = qHTS assay for small molecule disruptors of the mitochondrial membrane potential - 5 hr assay (AID 651755); further: nearly all actives have a fitted effect of over 40% in size
# How it was run: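 Read-out: ratiometric Mito-MPS fluorescence, green monomer (ex 490/em 535) vs red mitochondrial aggregate (ex 540/em 590). HepG2 cells treated 5 hr at 37C before 30 min dye loading.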
# [6] = qHTS assay to identify small molecules that stimulate interleukin-8 (IL-8) secretion (AID 651758; active means well fitted activation curve with a large enough effect in the signal ratio; the % refers to the signal ratio)
# How it was run: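 Compounds are added to THP-1 cells (2000 per well) and left 16 hrs at 37 C. A labeled anti-IL-8 antibody pair is then added, and IL-8 secretion is measured by time-resolved FRET after 1-3 hrs at room temperature.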
# [7] = S16 Schwann cell PMP22 intronic element firefly luciferase assay (AID 624032; active means well fitted curve in the direction sought with a large enough effect; an effect the other way counts as inactive or inconclusive; further: series mostly up to about 58 µM; nearly all actives have a fitted effect of over 30% in size)
# How it was run: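 Rat S16 Schwann cells stably carrying firefly luciferase driven by a PMP22 intronic element, in 10% FBS, treated 24 h at 37 C. ONE-Glo luminescence normalized to PTC124 control and DMSO (0%); curves classed by r2, magnitude and activity.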
# [8] = S16 Schwann cell PMP22 intronic element beta-lactamase assay (AID 624044); further: nearly all actives have a fitted effect of over 15% in size
# Source text: Description: Charcot-Marie-Tooth-Association [CMTA] National Center for Advancing Translational Sciences [NCATS] Charcot-Marie-Tooth (CMT) disease was first characterized by Jean-Martin Charcot and Pierre Marie in France and, independently, by Howard Henry Tooth in England in 1886. CMT is one of the most common inherited neurological diseases, affecting approximately 1 in 2,500 Americans. […] The most prevalent type of CMT is known as CMT1A and caused by a duplication of the PMP22 gene which leads to over-expression of this protein. […]
# S16 Schwann cell PMP22 intronic element beta-lactamase assay The beta-Lac-expressing S16 cells were seeded in black clear-bottom 1536 well plates at between 500-750 cells/6uL in DMEM medium containing 10% FBS, w/o phenol red. […] An EnVision plate reader (PerkinElmer) was used to detect the dual beta-Lac output composed of fluorescence at 460nm for beta-Lac expression and FRET at 535nm for cell viability. […] The % signal at 460nm was normalized to the average readings of potassium clavulanate (a positive control) - treated cells relative to DMSO-treated cells (0% Activity). The concentration-effect curves were then classified based on curve quality (r2), response magnitude and degree of measured activity.
# [9] = target: Tumor necrosis factor (Homo sapiens) (UniProt P01375); assay: qHTS assay to identify small molecules that stimulate Tumor Necrosis Factor-alpha (TNF-alpha) secretion (AID 651757; active means well fitted curve in the direction sought with a large enough effect in the signal ratio; the % refers to the signal ratio)
# Tumor necrosis factor (Homo sapiens), sequence (P01375 whole entry, looked up): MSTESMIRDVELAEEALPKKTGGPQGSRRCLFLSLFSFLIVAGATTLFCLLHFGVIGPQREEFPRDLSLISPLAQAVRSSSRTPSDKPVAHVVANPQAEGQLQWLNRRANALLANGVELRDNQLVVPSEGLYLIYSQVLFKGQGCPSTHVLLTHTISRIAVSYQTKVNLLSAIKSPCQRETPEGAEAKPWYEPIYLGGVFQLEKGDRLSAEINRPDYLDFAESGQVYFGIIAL
# How it was run: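 Secreted TNF-alpha quantified by TR-FRET sandwich of two labeled anti-TNF-alpha antibodies, incubated 3 hr at room temperature. Preceded by 17 hr, 37 C compound treatment of THP-1 cells at 3000 cells/well.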
# [10] = qHTS assay for environmental chemicals that activate the Aryl hydrocarbon Receptor (AhR) signaling pathway (AID 651777; active means well fitted curve in the direction sought with a large enough effect; an effect the other way counts as inactive or inconclusive; further: potency means the concentration at half of the fitted maximal effect; nearly all actives have a fitted effect of over 15% in size); conditions: 1A2-DRE human hepatoma cells, luciferase, 24 h
# How it was run: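 Quantitative HTS in stably transfected human liver-derived cells whose luciferase gene sits downstream of the CYP1A2 promoter and dioxin response element. After 24 hr exposure at 37 C, One-Glo luminescence was measured.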
smiles,measurement,setting,value
COc1ccc(CCC(=O)c2c(O)cc(O[C@@H]3O[C@H](CO)[C@@H](O)[C@H](O)[C@H]3O[C@@H]3O[C@@H](C)[C@H](O)[C@@H](O)[C@H]3O)cc2O)cc1O,outcome,[1],inactive
same,activation,[2],-3.41%
same,activation,[3],-2.14%
same,outcome,[4],inactive
same,outcome,[5],inactive
same,outcome,[6],inactive
CCc1cccc2c3c([nH]c12)[C@@](CC)(CC(=O)O)OCC3,outcome,[7],inactive
same,outcome,[8],inactive
C=C1C[C@]23C[C@@]1(O)CC[C@H]2[C@@]12C=C[C@H](O)[C@@](C)(C(=O)O1)[C@H]2[C@@H]3C(=O)O,outcome,[1],inactive
same,outcome,[4],inactive
same,outcome,[5],inactive
same,outcome,[9],inactive
O=C(/C=C/C=C/c1ccc2c(c1)OCO2)N1CCCCC1,outcome,[1],inactive
same,activation,[2],-2.18%
same,activation,[3],-1.08%
same,Potency,[10],14.1 µM (active)
CCOC(=O)C(CCc1ccccc1)NC(C)C(=O)N1Cc2ccccc2CC1C(=O)O (stereo not drawn),outcome,[7],inactive
same,outcome,[8],inactive
